# Laboratory results taken from PubChem BioAssay (NCI).
# The panel holds about 83,000 compounds, 20% with a hit somewhere; the sample as a whole holds those more often.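 96-well plates, one dose, 48 hours. Percent growth reported; active if below 10.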 Unmarked numbers belong to inactive results. The source made the active and inactive calls.
# Experiments:
# Test in all cases: NCI-60 one-dose screen, 48 h (100 = growth as untreated, 0 = no growth, -100 = all killed)
# NCI-H23 lung = conditions: 10 µM unless noted
# NCI-H226 lung = conditions: 10 µM unless noted
# NCI-H322M lung = conditions: 10 µM unless noted
# HOP-62 NSCLC = conditions: 10 µM unless noted
# NCI-H460 lung = conditions: 10 µM unless noted
# A549/ATCC NSCLC = conditions: 10 µM unless noted
# 786-0 renal = conditions: 10 µM unless noted
# COLO 205 colon = conditions: 10 µM unless noted
# DU-145 prostate = conditions: 10 µM unless noted
# K-562 leukemia = conditions: 10 µM unless noted
# MALME-3M melanoma = conditions: 10 µM unless noted
# MDA-MB-231 breast = conditions: 10 µM unless noted
# RXF 393 renal = conditions: 10 µM unless noted
# SF-268 CNS = conditions: 10 µM unless noted
# SF-295 CNS = conditions: 10 µM unless noted
# SF-539 CNS = conditions: 10 µM unless noted
# UACC-257 melanoma = conditions: 10 µM unless noted
# HOP-92 NSCLC = conditions: 10 µM unless noted
# M14 melanoma = conditions: 10 µM unless noted
# NCI-H522 lung = conditions: 10 µM
SMILES,growth (NCI-H23 lung),growth (NCI-H226 lung),growth (NCI-H322M lung),growth (HOP-62 NSCLC),growth (NCI-H460 lung),growth (A549/ATCC NSCLC) [%],growth (786-0 renal),growth (COLO 205 colon),growth (DU-145 prostate),growth (K-562 leukemia),growth (MALME-3M melanoma),growth (MDA-MB-231 breast),growth (RXF 393 renal),growth (SF-268 CNS),growth (SF-295 CNS),growth (SF-539 CNS),growth (UACC-257 melanoma),growth (HOP-92 NSCLC),growth (M14 melanoma),growth (NCI-H522 lung) [%]
O=c1[nH]c(SCc2ccccc2)nc2nc(Nc3ccc(NC(=S)Nc4ccccc4)cc3)nc(-c3ccc(O)cc3O)c12,97.3%,93.2%,121%,102%,103%,105,94.7%,98.2%,112%,90.6%,75%,98%,66.2%,92.6%,101%,91.8%,109%,,,
NS(=O)(=O)c1ccc(-n2nc(-c3ccc(Br)cc3)ccc2=O)cc1,61.3% [100 µM],79.5% [100 µM],87.7% [100 µM],20% [100 µM],67.2% [100 µM],,46.7% [100 µM],80.2% [100 µM],12.4% [100 µM],40.1% [100 µM],55.1% [100 µM],34.2% [100 µM],40.9% [100 µM],66.8% [100 µM],,67% [100 µM],106% [100 µM],-30.5% [100 µM] (active),62.4% [100 µM],
O=C(N/N=C/c1cccc([N+](=O)[O-])c1)c1ccc(Br)o1,102%,109%,105%,106%,114%,,92.5%,97.9%,103%,,115%,115%,104%,104%,111%,98.4%,,,99.8%,85.7
CCOC(=O)Nc1cc(-c2ccc(C)c(NS(C)(=O)=O)c2)nn2c(C)nnc12,18%,35%,2.04% (active),14.1%,28.5%,,35.5%,3.41% (active),43.9%,16.7%,-25% (active),26.5%,-8% (active),41.6%,-21.2% (active),17.2%,,-10.2% (active),19%,
COc1ccc(C(=O)COc2cccc(/C=C3\COc4ccc5ccccc5c4C3=O)c2)cc1,59.5%,72.7%,147%,96.5%,62%,,83%,123%,,47.8%,72%,53.7%,,83.8%,107%,16%,79.4%,33.8%,91.2%,
O=C(Nc1ccc(Cl)cc1)Nc1ccccc1CNc1nc(Nc2ccc(OCCN3CCCC3)cc2)ncc1Cl,33.5%,97%,101%,82.2%,-77.7% (active),,-86.6% (active),37.8%,-42.9% (active),-4.05% (active),-81% (active),-51% (active),-64.6% (active),41.7%,89.2%,77.6%,,72.9%,-76.3% (active),
COc1ccc(-c2ccc(O)c(C(=O)/C=C/c3cc(OC)c(OC)c(OC)c3)c2)cc1,72.7%,99.1%,81.8%,103%,79.9%,,99.4%,83.7%,83.7%,56.5%,,85.6%,94.5%,79.6%,92.4%,96.8%,86.6%,56%,93.6%,
FCc1ncc(-c2ccc(C(F)(F)F)cc2)c(NC2CCCCCC2)n1,10.9% [100 µM],34.4% [100 µM],36.3% [100 µM],31.2% [100 µM],-28.9% [100 µM] (active),,-13.7% [100 µM] (active),-21% [100 µM] (active),-27.6% [100 µM] (active),-2.97% [100 µM] (active),-16.9% [100 µM] (active),0% [100 µM] (active),1.22% [100 µM] (active),-0.671% [100 µM] (active),-40.9% [100 µM] (active),,-6.1% [100 µM] (active),-31.7% [100 µM] (active),2.44% [100 µM] (active),
Cn1ccnc1C(=O)/C=C/c1ccc(C(=O)Nc2nc3ccccc3[nH]2)cc1,23.3%,82.4%,43.8%,34.1%,10.9%,,23.6%,55.1%,-13.7% (active),2.24% (active),72.7%,19.3%,2.67% (active),40.2%,64.9%,9.47% (active),,52.8%,71.1%,
